Reference: the supplement of paper PMC6522484
± gives the standard deviation of the averaged measurements.

Key:
[1] = test system: DLD1; assay: cell viability (CellTiter-Glo) relative to plate median (fraction of plate median); higher = more viable cells; conditions: 5 µM; treatment time 24 h; reporter: 7TFP
Outline: (§1)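 Luminescence, normalised well by well to the plate median, is tabulated as a mean of independent replicates. There were two replicates, run on colorectal cancer lines stably transduced with lentiviral TCF/Wnt firefly luciferase reporters and dosed with library compounds at a final 5 µM for 24 h. Readouts were firefly luciferase or CellTiterGlo on parallel plates.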

[2] = test system: HCT116; assay: as above; conditions: 5 µM; treatment time 24 h; reporter: TCF4/Wnt
Outline: as §1

[3] = test system: SW480; assay: as above; conditions: 5 µM; treatment time 24 h; reporter: 7TFP
Outline: as §1

[4] = test system: DLD1; assay: TCF/Wnt firefly luciferase reporter signal relative to plate median (fraction of plate median); higher = higher Wnt reporter signal; conditions: 5 µM; treatment time 24 h; reporter: 7TFP
Outline: as §1

[5] = test system: SW480; assay: as above; conditions: 5 µM; treatment time 24 h; reporter: 7TFP
Outline: as §1

| SMILES | cell viability [1] | cell viability [2] | cell viability [3] | TCF/Wnt firefly luciferase reporter signal [4] | TCF/Wnt firefly luciferase reporter signal [5] |
| --- | --- | --- | --- | --- | --- |
| Oc1c(Br)cc(Br)c2cccnc12 | 1.02 ± 0.021 | 1.07 ± 0.071 | 0.965 ± 0.064 | 1.24 ± 0.014 | 1.12 ± 0.028 |
| CC(COc1ccccc1)NC(C)C(O)c1ccc(O)cc1 (stereo not given) | 1.03 ± 0.096 | 0.966 ± 0.091 | 0.916 ± 0.017 | 1.18 ± 0.05 | 1.01 ± 0.076 |
| C=CCSCC(N)C(=O)O (stereo not given) | 1.015 ± 0.0071 | 0.976 ± 0.15 | 1.01 ± 0.05 | 0.923 ± 0.027 | 0.923 ± 0.02 |
| COc1ccc2c(c1)OCC(Cc1ccc(O)c(OC)c1)C2=O (stereo not given) | 0.99 ± 0.014 | 1.04 ± 0.07 | 0.915 ± 0.049 | 0.887 ± 0.066 | 0.971 ± 0.084 |
| Nc1ccn([C@@H]2O[C@H](CO)[C@@H](O)[C@H]2O)c(=O)n1 | 0.977 ± 0.033 | 1.06 ± 0.057 | 1.06 ± 0.028 | 1.16 ± 0.064 | 1.05 ± 0.057 |
| CC(C)(C)CC(C)(C)c1ccc(OCCOCC[N+](C)(C)Cc2ccccc2)cc1 | 1.07 ± 0.028 | 0.99 ± 0.071 | 1.05 ± 0.021 | 0.983 ± 0.081 | 0.897 ± 0.017 |
| COc1cccc2c1C(=O)c1c(O)c3c(c(O)c1C2=O)C[C@@](O)(C(C)=O)C[C@@H]3O[C@H]1C[C@H](NC=O)[C@H](O)[C@H](C)O1 [Baumycin C1] | 0.9535 ± 0.0021 | 0.838 ± 0.081 | 0.9955 ± 0.0035 | 0.955 ± 0.042 | 1.05 ± 0.057 |
| CN(C)CCC=C1c2ccccc2CCc2ccccc21 | 0.958 ± 0.036 | 0.997 ± 0.047 | 0.989 ± 0.016 | 0.952 ± 0.061 | 0.963 ± 0.046 |
| NC(=O)N(CCc1ccccc1)CCc1ccccc1 [N, N-Bis(2-phenylethyl)urea] | 1.08 ± 0.085 | 1.01 ± 0.014 | 1.06 ± 0.021 | 1.03 ± 0.028 | 0.946 ± 0.077 |
| COc1cc2c(cc1OC)C(=O)C(CC1CCN(Cc3ccccc3)CC1)C2 (stereo not given) | 1.05 ± 0.014 | 1.06 ± 0.042 | 1.06 | 1.12 ± 0.14 | 1.06 ± 0.05 |
| O=C(O)c1cc(=O)c2ccccc2[nH]1 | 1.01 ± 0.021 | 0.968 ± 0.16 | 0.9555 ± 0.0064 | 0.8765 ± 0.0078 | 0.986 ± 0.048 |
| CC1=C2C(O)C(=O)OC3CC4C(C)(C)C(=O)C=C[C@]4(C)C(CC1)[C@]23C (stereo not given in full) | 0.931 ± 0.015 | 0.97 ± 0.13 | 1.015 ± 0.0071 | 1.01 ± 0.14 | 1.14 ± 0.05 |
| CN(C)CCC=C1c2ccccc2COc2ccccc21 | 0.994 ± 0.052 | 1.01 ± 0.021 | 0.949 ± 0.032 | 1.06 ± 0.028 | 1.07 ± 0.014 |
| O=C1C=CC(=C(c2ccc(O)cc2)c2ccc(O)cc2)C=C1 | 0.99 ± 0.057 | 0.944 ± 0.018 | 1.01 ± 0.035 | 0.851 ± 0.038 | 0.93 ± 0.099 |
| CC[C@@]1(O)C(=O)OCc2c1cc1n(c2=O)Cc2cc3cc(O)ccc3nc2-1 | 1.05 ± 0.071 | 0.724 ± 0.093 | 0.999 ± 0.14 | 0.871 ± 0.1 | 0.805 ± 0.041 |
